# Experimental data as given in paper PMC11062922 (Nature Chemical Biology, 2023).
# Like-named read-outs stand apart in the source and are kept apart here.
# Assays:
# STK3 = settings: read-out: apparent Kd, n = 1
# STK4 = settings: read-out: apparent Kd, n = 1
substance,measurement,setting,value
Lestaurtinib,potency estimated from few doses,"STK3; compound concentrations:100 nM and 1000 nM (sheet 'Lestaurtinib' of Supplementary Table 1),run:Lestaurtinib_02748_R1,Plate:MR024",35.8 nM
same,potency estimated from few doses,"STK3; compound concentrations:100 nM and 1000 nM (sheet 'Lestaurtinib' of Supplementary Table 1),run:Lestaurtinib_02748_R3,Plate:MR024",40.1 nM
same,potency estimated from few doses,"STK3; compound concentrations:100 nM and 1000 nM (sheet 'Lestaurtinib' of Supplementary Table 1),run:Lestaurtinib_02765_R1,Plate:MR026",38.6 nM
same,potency estimated from few doses,"STK3; compound concentrations:100 nM and 1000 nM (sheet 'Lestaurtinib' of Supplementary Table 1),run:Lestaurtinib_02765_R2,Plate:MR026",37.7 nM
same,potency estimated from few doses,"STK3; compound concentrations:100 nM and 1000 nM (sheet 'Lestaurtinib' of Supplementary Table 1),run:Lestaurtinib_02766_R3,Plate:MR027",42.9 nM
same,potency estimated from few doses,"STK3; compound concentrations:100 nM and 1000 nM (sheet 'Lestaurtinib' of Supplementary Table 1),run:Lestaurtinib_02768_R1,Plate:MR028",31.9 nM
same,potency estimated from few doses,"STK3; compound concentrations:100 nM and 1000 nM (sheet 'Lestaurtinib' of Supplementary Table 1),run:Lestaurtinib_02768_R3,Plate:MR028",40.1 nM
same,potency estimated from few doses,"STK3; compound concentrations:100 nM and 1000 nM (sheet 'Lestaurtinib' of Supplementary Table 1),run:Lestaurtinib_02795_R1,Plate:MR022",43.4 nM
same,potency estimated from few doses,"STK3; compound concentrations:100 nM and 1000 nM (sheet 'Lestaurtinib' of Supplementary Table 1),run:Lestaurtinib_02795_R2,Plate:MR022",27.8 nM
same,potency estimated from few doses,"STK3; compound concentrations:100 nM and 1000 nM (sheet 'Lestaurtinib' of Supplementary Table 1),run:Lestaurtinib_02795_R3,Plate:MR022",141 nM
same,potency estimated from few doses,"STK3; compound concentrations:100 nM and 1000 nM (sheet 'Lestaurtinib' of Supplementary Table 1),run:Lestaurtinib_02802_R1,Plate:MR029",22.4 nM
same,potency estimated from few doses,"STK3; compound concentrations:100 nM and 1000 nM (sheet 'Lestaurtinib' of Supplementary Table 1),run:Lestaurtinib_02802_R3,Plate:MR029",47.8 nM
same,potency estimated from few doses,"STK3; compound concentrations:100 nM and 1000 nM (sheet 'Lestaurtinib' of Supplementary Table 1),run:Lestaurtinib_02896_R1,Plate:MR030",38.8 nM
same,potency estimated from few doses,"STK3; compound concentrations:100 nM and 1000 nM (sheet 'Lestaurtinib' of Supplementary Table 1),run:Lestaurtinib_02896_R2,Plate:MR030",37.2 nM
same,potency estimated from few doses,"STK3; compound concentrations:100 nM and 1000 nM (sheet 'Lestaurtinib' of Supplementary Table 1),run:Lestaurtinib_02896_R3,Plate:MR030",37.9 nM
same,potency estimated from few doses,"STK3; compound concentrations:100 nM and 1000 nM (sheet 'Lestaurtinib' of Supplementary Table 1),run:Lestaurtinib_03172_R1,Plate:MR031",35 nM
same,potency estimated from few doses,"STK3; compound concentrations:100 nM and 1000 nM (sheet 'Lestaurtinib' of Supplementary Table 1),run:Lestaurtinib_03172_R3,Plate:MR031",39.7 nM
same,potency estimated from few doses,"STK3; compound concentrations:100 nM and 1000 nM (sheet 'Lestaurtinib' of Supplementary Table 1),run:Lestaurtinib_03252_R2,Plate:MR032",48.1 nM
same,potency estimated from few doses,"STK3; compound concentrations:100 nM and 1000 nM (sheet 'Lestaurtinib' of Supplementary Table 1),run:Lestaurtinib_03260_R3,Plate:MR033",36.6 nM
same,potency estimated from few doses,"STK4; compound concentrations:100 nM and 1000 nM (sheet 'Lestaurtinib' of Supplementary Table 1),run:Lestaurtinib_02339_R1,Plate:MR001",42 nM
same,potency estimated from few doses,"STK4; compound concentrations:100 nM and 1000 nM (sheet 'Lestaurtinib' of Supplementary Table 1),run:Lestaurtinib_02339_R2,Plate:MR001",40.1 nM
same,potency estimated from few doses,"STK4; compound concentrations:100 nM and 1000 nM (sheet 'Lestaurtinib' of Supplementary Table 1),run:Lestaurtinib_02339_R3,Plate:MR001",27.7 nM
same,potency estimated from few doses,"STK4; compound concentrations:100 nM and 1000 nM (sheet 'Lestaurtinib' of Supplementary Table 1),run:Lestaurtinib_02364_R1,Plate:MR002",35.9 nM
same,potency estimated from few doses,"STK4; compound concentrations:100 nM and 1000 nM (sheet 'Lestaurtinib' of Supplementary Table 1),run:Lestaurtinib_02364_R2,Plate:MR002",43 nM
same,potency estimated from few doses,"STK4; compound concentrations:100 nM and 1000 nM (sheet 'Lestaurtinib' of Supplementary Table 1),run:Lestaurtinib_02364_R3,Plate:MR002",43.2 nM
same,potency estimated from few doses,"STK4; compound concentrations:100 nM and 1000 nM (sheet 'Lestaurtinib' of Supplementary Table 1),run:Lestaurtinib_02367_R1,Plate:MR003",35.7 nM
same,potency estimated from few doses,"STK4; compound concentrations:100 nM and 1000 nM (sheet 'Lestaurtinib' of Supplementary Table 1),run:Lestaurtinib_02367_R2,Plate:MR003",35 nM
same,potency estimated from few doses,"STK4; compound concentrations:100 nM and 1000 nM (sheet 'Lestaurtinib' of Supplementary Table 1),run:Lestaurtinib_02367_R3,Plate:MR003",39.1 nM
same,potency estimated from few doses,"STK4; compound concentrations:100 nM and 1000 nM (sheet 'Lestaurtinib' of Supplementary Table 1),run:Lestaurtinib_02381_R1,Plate:MR004",35.8 nM
same,potency estimated from few doses,"STK4; compound concentrations:100 nM and 1000 nM (sheet 'Lestaurtinib' of Supplementary Table 1),run:Lestaurtinib_02381_R2,Plate:MR004",36.2 nM
same,potency estimated from few doses,"STK4; compound concentrations:100 nM and 1000 nM (sheet 'Lestaurtinib' of Supplementary Table 1),run:Lestaurtinib_02407_R3,Plate:MR005",33 nM
same,potency estimated from few doses,"STK4; compound concentrations:100 nM and 1000 nM (sheet 'Lestaurtinib' of Supplementary Table 1),run:Lestaurtinib_02422_R1,Plate:MR006",44.8 nM
same,potency estimated from few doses,"STK4; compound concentrations:100 nM and 1000 nM (sheet 'Lestaurtinib' of Supplementary Table 1),run:Lestaurtinib_02422_R2,Plate:MR006",50.1 nM
same,potency estimated from few doses,"STK4; compound concentrations:100 nM and 1000 nM (sheet 'Lestaurtinib' of Supplementary Table 1),run:Lestaurtinib_02422_R3,Plate:MR006",45.3 nM
same,potency estimated from few doses,"STK4; compound concentrations:100 nM and 1000 nM (sheet 'Lestaurtinib' of Supplementary Table 1),run:Lestaurtinib_02437_R1,Plate:MR007",42 nM
same,potency estimated from few doses,"STK4; compound concentrations:100 nM and 1000 nM (sheet 'Lestaurtinib' of Supplementary Table 1),run:Lestaurtinib_02437_R2,Plate:MR007",41.6 nM
same,potency estimated from few doses,"STK4; compound concentrations:100 nM and 1000 nM (sheet 'Lestaurtinib' of Supplementary Table 1),run:Lestaurtinib_02437_R3,Plate:MR007",4.01 nM
same,potency estimated from few doses,"STK4; compound concentrations:100 nM and 1000 nM (sheet 'Lestaurtinib' of Supplementary Table 1),run:Lestaurtinib_02438_R1,Plate:MR008",36.6 nM
same,potency estimated from few doses,"STK4; compound concentrations:100 nM and 1000 nM (sheet 'Lestaurtinib' of Supplementary Table 1),run:Lestaurtinib_02438_R3,Plate:MR008",38.2 nM
same,potency estimated from few doses,"STK4; compound concentrations:100 nM and 1000 nM (sheet 'Lestaurtinib' of Supplementary Table 1),run:Lestaurtinib_02443_R1,Plate:MR009",38.6 nM
same,potency estimated from few doses,"STK4; compound concentrations:100 nM and 1000 nM (sheet 'Lestaurtinib' of Supplementary Table 1),run:Lestaurtinib_02443_R3,Plate:MR009",36.6 nM
same,potency estimated from few doses,"STK4; compound concentrations:100 nM and 1000 nM (sheet 'Lestaurtinib' of Supplementary Table 1),run:Lestaurtinib_02473_R2,Plate:MR010",44.6 nM
same,potency estimated from few doses,"STK4; compound concentrations:100 nM and 1000 nM (sheet 'Lestaurtinib' of Supplementary Table 1),run:Lestaurtinib_02473_R3,Plate:MR010",37.7 nM
